Assay outcomes deposited in PubChem BioAssay by National Center for Advancing Translational Sciences (NCATS).
A selection: hits, their analogues and other compounds. The true share with any hit is near 6%.
DRD3 agonist – qHTS of D3 Dopamine Receptor Agonist: qHTS; D(3) dopamine receptor (Homo sapiens), P35462; D3R DiscoveRx beta-arrestin cells, luminescence, 90 min; max activation, %; hit rate 0.58% among 410,000; in the data active means max activation above about 30%
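Agonist-mode cell screen: cells plated at 1500/well and incubated overnight at 37 °C, then exposed to library compounds for 90 min at 37 °C. Detection reagent was added for 30–60 min at room temperature, and luminescence was read.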
D1 ag – Allosteric Agonists of the Human D1 Dopamine Receptor: qHTS. D(1A) dopamine receptor (Homo sapiens), P21728. activation, % at 2 µM. hit rate 1% among 360,000. HEK293 T-REx D1 cells, calcium flux, agonist mode; in the data active means activation above about 30%
Target sequence (P21728 whole entry, looked up): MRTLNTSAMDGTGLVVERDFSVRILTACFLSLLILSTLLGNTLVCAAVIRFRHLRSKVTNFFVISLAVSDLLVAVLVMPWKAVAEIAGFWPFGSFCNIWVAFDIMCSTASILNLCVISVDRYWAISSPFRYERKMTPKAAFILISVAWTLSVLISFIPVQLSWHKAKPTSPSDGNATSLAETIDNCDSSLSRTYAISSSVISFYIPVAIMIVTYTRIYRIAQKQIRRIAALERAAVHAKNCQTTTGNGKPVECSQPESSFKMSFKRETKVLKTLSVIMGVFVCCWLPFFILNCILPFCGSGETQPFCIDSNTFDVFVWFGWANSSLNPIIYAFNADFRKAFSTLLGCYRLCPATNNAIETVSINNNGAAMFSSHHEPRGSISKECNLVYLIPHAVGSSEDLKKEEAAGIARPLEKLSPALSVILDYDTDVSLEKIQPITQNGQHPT
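Tetracycline-induced HEK293 TREx D1 cells, force-coupled to calcium signalling, were dye-loaded with a no-wash calcium kit. Compound was pin-added after a 10 s baseline. Fluorescence was read kinetically at 1 cycle/s for 180 s, with calcium rises flagged as agonism.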
DRD3 antagonist – qHTS of D3 Dopamine Receptor Antagonist: qHTS; D(3) dopamine receptor (Homo sapiens), P35462; D3R cells, DiscoveRx beta-arrestin luminescence, antagonist mode; stronger effect = lower value; max response, negative = inhibition, %; hit rate 2.5% among 360,000; AID 652054, 2013; in the data active means max response below about -50%; inconclusive means no clear call, values can overlap the other calls
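Cells expressing the human receptor were seeded at 1500 cells/well, incubated overnight at 37 degrees C in 5% CO2, then exposed to library compounds with dopamine controls for 90 minutes at 37 degrees C before luminescent detection.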
D1 PAM – Potentiators of Human D1 Dopamine Receptor: qHTS; hit rate 0.036% among 360,000; D(1A) dopamine receptor (Homo sapiens), P21728; AID 504651, 2011; HEK293 TREx D1 cells, calcium flux, dopamine EC20 potentiation; potentiation, % at 10 µM; in the data active means potentiation above about 30%
D1 antagonist – Antagonist of Human D 1 Dopamine Receptor: qHTS; D(1A) dopamine receptor (Homo sapiens), P21728; activity change, negative = inhibition, % at 10 µM; hit rate 3.2% among 360,000; HEK293 TREx D1 cells, calcium flux, dopamine EC80; stronger effect = lower value; in the data active means activity change below about -30%
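Compound effects on dopamine-evoked calcium signalling were measured in tetracycline-induced HEK293 Trex D1 cells. Dopamine at EC80 followed a 180 s compound pre-read, and fluorescence was tracked kinetically for 180 s more.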
Large screens that a line does not name were inactive.

CCCCNC(=O)c1ccc(Cn2c(=S)[nH]c3c([nH]c4ccc(OC)cc43)c2=O)cc1	DRD3 antagonist -65
Cc1csc2nc3cc(C(N)=O)ccc3c(=O)n12	D1 antagonist -44
O=C(O)c1ccccc1C(=O)c1cccc2ccccc12	D1 antagonist -37
CC1(C)CC(NS(=O)(=O)c2ccc(F)cc2)CC(C)(C)N1	DRD3 antagonist -58
COC(=O)c1ccccc1NC(=O)Cn1c(=O)n(CCCC(=O)NCc2ccccc2Cl)c(=O)c2ccccc21	none (no result: DRD3 antagonist)
COc1ccc(/C=C/C(=O)OCC(=O)NC2CCCCCC2)cc1	none (no result: D1 ag, D1 PAM, D1 antagonist)
N#CNC(=Nc1cccc(F)c1)SCc1ccccc1	none
CCOc1cc(/C=C2\N=C(SCC)SC2=O)cc([N+](=O)[O-])c1OC(C)=O	DRD3 antagonist -97
Nc1nonc1C(=O)NCCNCc1ccccc1OCc1ccccc1F	none
CC(=O)Nc1cc2c(nc1C)nc(C)n2Cc1ccc(Br)cc1	DRD3 antagonist -68
COc1cc(C(=O)NCc2ccc(OCCN(C)C)cc2)cc(OC)c1OC	DRD3 antagonist -95
Cc1ccc(C)c2[nH]c(=O)c(C(c3nnnn3C(C)(C)C)N3CC=C(c4ccc(F)cc4)CC3)cc12 (stereo unspecified)	DRD3 antagonist -51
Cc1nc2ccccc2n1Cc1ccc(Br)cc1	none (no result: D1 ag, D1 PAM, D1 antagonist)
CCOC(=O)/C(C#N)=C\c1cc(C)n(-c2ccccc2)c1C	none
Cc1ccccc1NS(=O)(=O)c1ccc(C(=O)NCC(C)(C)N2CCOCC2)cc1	none
COc1ccc(NC(=O)CN(C)S(=O)(=O)c2ccc3c(c2)c(=O)n(C)c(=O)n3C)cc1	none
COc1ccc(-c2oc(=O)c3cc(OC)c(OC)cc3c2-c2cc(F)cc(OC)c2)cc1	none (no result: D1 antagonist)
NC(=O)c1nsc(C(=O)N(CC(=O)NC2CCCC2)c2cccc(C(F)(F)F)c2)c1N	none
c1ccc(N2CCN(c3nc4ccccc4n4cnnc34)CC2)cc1	none (no result: D1 PAM)
Cc1cc(=O)n2nc(N3CCC(C(=O)Nc4ccc(Br)cc4F)CC3)sc2n1	none (no result: DRD3 antagonist)
Cc1nonc1OCCN1CCN(c2ccc([N+](=O)[O-])cc2)CC1	D1 antagonist -40.1
Cc1cc(C)c2c(=O)[nH][nH]c2n1	none (no result: D1 ag, D1 PAM, D1 antagonist)
CC1=C(C(=O)N(C)C)CC(CC(=O)NCC2CCCCC2)C(=O)N1CCCN1CCCC1=O (stereo unspecified)	none (no result: D1 ag, D1 PAM, D1 antagonist)
COc1c(Br)cc(C(N)=O)cc1OCc1ccccc1	none
CCOC(=O)C1CCN(Cc2ccc(F)c(F)c2)CC1	DRD3 antagonist inconclusive
CC1CCN(CCCOc2ccc(Br)cc2Cl)CC1	D1 ag 51.6, DRD3 antagonist -62.1, D1 antagonist -67.9
O=C(Nc1ccc(Cc2ccncc2)cc1)C1CCC(N2C(=O)C3CCCCC3C2=O)CC1 (stereo unspecified)	D1 antagonist -39
CCN1CCN(c2nc(-c3ccccn3)nc3ccccc23)CC1	DRD3 antagonist inconclusive
CC(C)Cc1ccc(C(C)C(N)=NCCc2ccccc2)cc1 (stereo unspecified)	D1 ag 30, DRD3 antagonist inconclusive
CCOC(=O)c1ccc(NCc2ccc(N(C)C)cc2)cc1	DRD3 antagonist inconclusive, D1 antagonist -35.4
Cc1ccc(CSCCC(=O)NCc2ccc(F)cc2Cl)cc1	none (no result: DRD3 antagonist)
CN(C)c1ccc(/C=C(\C#N)C(=O)Nc2nc3c(s2)CCN(Cc2ccccc2)C3)cc1	D1 ag 68, DRD3 antagonist inconclusive
COc1ccc(N(CC(=O)Nc2ccc(C)cn2)S(=O)(=O)c2c(C)noc2C)cc1	D1 antagonist -80.1
CCN(CC)C(=O)C1CCCN(Cc2sccc2C)C1 (stereo unspecified)	DRD3 antagonist -62.5
CCc1cc(C(=O)N2CCCC(Nc3ccc(F)c(F)c3)C2)n(C)n1 (stereo unspecified)	none
CNc1ncc(Cc2ccccc2)s1	D1 antagonist -52.7
CC1=C(C(=O)Nc2ccc(F)cc2F)C2(CCN(C(C)C)CC2)OC1=O	none (no result: DRD3 antagonist)
Fc1ccc(COc2ccc(Br)cc2CNCC2CCCO2)cc1 (stereo unspecified)	none
